Measurements from PubChem BioAssay AID2384 (Southern Research Specialized Biocontainment Screening …, 2010).
Out of some 2,300 compounds screened, about 1,100 (48%) were called active. How the calls were made is not given here. So high a share suggests a set chosen from earlier hits. The list shows a part of the results. Measured potencies and affinities stand elsewhere.

Test: inhibitors in S. typhi counter-screen strain, dose response, counter-screen for PhoP regulon inhibitor project, fluorescence, 4 h (AID 2384)
Conditions: S. typhi GFP reporter counter-screen; series mostly up to 150 µM; inhibition: at the top concentration

| SMILES | inhibition |
| --- | --- |
| O=C(NCCCn1ccnc1)c1cc2c(ccc3ccccc32)o1 | 2.24% (inactive) |
| O=C(/C=C/c1ccc(Cl)cc1)NCCCn1ccnc1 | 0.67% (inactive) |
| CC(=O)CC1OC(=O)C(Br)=C1NCc1ccccc1 (configuration not stated) | -3.4% (inactive) |
| Cc1ccc(-n2c(Cc3noc4ccccc34)n[nH]c2=S)cc1 | 10.6% (inactive) |
| CCn1c(-c2ccncc2)n[nH]c1=S | 12.1% (inactive) |
| O=C(OCCCN1C(=O)c2ccccc2C1=O)c1ccco1 | -5.7% (inactive) |
| OCC[C@H]1C[C@H](O)[C@@H](O)[C@@]2(Cc3ccccc3CO2)O1 | -6.02% (inactive) |
| Cc1ccc(N(CC(=O)Nc2c(C)n(C)n(-c3ccccc3)c2=O)S(C)(=O)=O)cc1C | -19.8% (inactive) |
| Oc1ccc(C=NC2CCCCC2)c(O)c1 | 3.6% (inactive) |
| Cc1nc2ccccc2nc1N/N=C/c1ccc(O)cc1O | -11.7% (inactive) |
| CCN(CCCNC(=O)c1cn(CC)c2ccc(S(=O)(=O)N(C)C)cc2c1=O)c1cccc(C)c1 | -22.2% (inactive) |
| Clc1ccc(CONc2ncnc3nonc23)c(Cl)c1 | 5.19% (inactive) |
| COc1ccc(OC)c(C2=NO[C@@H]3C(=O)N(c4cc(Cl)ccc4OC)C(=O)[C@H]23)c1 | 12.2% (inactive) |
| CC(C)(C)CC(=O)Nc1nnc(SCC(=O)N2CCCCC2)s1 | -8.51% (inactive) |
| Cc1cc(C)c(S(=O)(=O)Nc2ccccc2C(=O)OCC(=O)NCc2ccccc2)c(C)c1 | 9.32% (inactive) |
| CC1Cc2ccccc2N1S(=O)(=O)c1cccc(C(=O)N2CC(=O)Nc3ccccc32)c1 (configuration not stated) | -16.2% (inactive) |
| Cn1c(-c2ccc(Cl)cc2)cnc1N | -7.06% (inactive) |
| O=[N+]([O-])c1ccc(-c2cnc(NO)nc2)cc1 | -23.9% (inactive) |
| CCC(O)CNc1nc(SC)nc2sc3c(c12)CCN(C)C3 (configuration not stated) | 16.6% (inactive) |
| c1ccc(CSc2ccc(-c3cccs3)nn2)nc1 | 4.57% (inactive) |
| COc1ccc(C(=O)C[n+]2cc(Br)cc3ccccc32)cc1[N+](=O)[O-] | 29.9% (inactive) |
| c1ccc2c(Nc3nnc(-c4ccncc4)s3)cccc2c1 | 24.4% (inactive) |
| O=C(N/N=C/c1cccnc1)c1ccc(F)cc1 | 10.8% (inactive) |
| CC(/C=C\c1cccnc1)=C/C(=O)O | -16.1% (inactive) |

| SMILES | inhibition |
| --- | --- |
| Clc1ccc(N/N=C/c2cccs2)nn1 | -13% (inactive) |
| CSc1nnc(-c2cccc(NC(=S)NN)c2)o1 | 7.59% (inactive) |
| Cc1ccc2cc(CN(Cc3ccc(F)cc3)Cc3nnnn3C3CCCC3)c(=O)[nH]c2c1 | 8.53% (inactive) |
| Nc1ccc(S(=O)(=O)c2ccc(N)cc2)cc1 | -5.09% (inactive) |
| Cc1ccc(NC(=S)NCc2cccnc2)cc1 | 5.02% (inactive) |
| CCc1nnc(NC(=O)c2ccc(S(C)(=O)=O)cc2)s1 | -14.3% (inactive) |
| O=C(O)c1cnn2c1NC(c1cccs1)CC2C(F)(F)F (configuration not stated) | 16.9% (inactive) |
| CCCn1c(SCc2ccc(Cl)cc2)nc2c1c(=O)[nH]c(=O)n2C | -20.7% (inactive) |
| NS(=O)(=O)c1ccc(CCNS(=O)(=O)c2cccc(C(=O)O)c2)cc1 | -9.07% (inactive) |
| NS(=O)(=O)c1ccc(CCNC(=O)C(=O)C2C(=O)Nc3ccccc32)cc1 (configuration not stated) | -11.2% (inactive) |
| COC(=O)C1=C(C)N(Cc2ccco2)C(=O)N[C@H]1c1ccc(Br)cc1 | -1.77% (inactive) |
| COC(=O)C1=C(C)N(CC2CC2)C(=O)N[C@H]1c1ccc(Br)cc1 | 11.5% (inactive) |
| CC(C)CC(c1nnnn1Cc1ccco1)N1CCN(c2cccc(Cl)c2)CC1 (configuration not stated) | -13% (inactive) |
| CCCC(C(=O)NCC1CCCO1)N(Cc1ccco1)C(=O)CNS(=O)(=O)c1ccc(F)cc1 (configuration not stated) | -8.97% (inactive) |
| Cc1c(C2(O)C(=O)Nc3ccc(F)cc32)c(=O)n(-c2ccccc2)n1C (configuration not stated) | -5.34% (inactive) |
| Nc1ccc(N=Nc2ccccc2)c(N)n1 | 22.1% (inactive) |
| Nc1nc2ccccc2cc1-c1cccs1 | 12.7% (inactive) |
| Nc1nn2cc(-c3ccccc3)nc2c2ccccc12 | 15.4% (inactive) |
| Cc1ccc(CN2C3=NCCN3c3ccccc32)cc1 | 29.4% (inactive) |
| Cc1cccc(CN2C3=NCCCN3c3ccccc32)c1 | 15.7% (inactive) |
| O=C(CSc1ccc(Cl)cc1)c1ccco1 | 26.8% (inactive) |
| O=C(COc1ccc(Cl)cc1)N1CCCCC1 | 9.39% (inactive) |
| CC(C)(C)NC(=O)/C=C/c1ccc(C(F)(F)F)cc1 | -6.9% (inactive) |
| CC(=O)C1C(c2ccc(OC(F)F)cc2)NC(=O)NC1(O)C(F)(F)F (configuration not stated) | -15.1% (inactive) |

| SMILES | inhibition |
| --- | --- |
| c1ccc2c(SCc3cn4ccccc4n3)nncc2c1 | 4.71% (inactive) |
| O=C(Cn1c(C(F)(F)F)nc2ccccc21)NCCCN1CCOCC1 | -3.11% (inactive) |
| Cc1cccc(N(C(=O)CCC(=O)Nc2ccccn2)C(C(=O)NC(C)C)c2ccc(O)cc2)c1 (configuration not stated) | 15% (inactive) |
| CC(C(=O)NC1CCCCC1)N1CCN(C)CC1 (configuration not stated) | 1.49% (inactive) |
| O=C(CCS(=O)(=O)c1ccccc1)Nc1ccc2c(c1)C(=O)NC2=O | -16.3% (inactive) |
| CCCCCCNC1=NCCS1 | 27.9% (inactive) |
| CC(=O)Cc1nsc(NC(=O)c2csc3c2CCCC3)n1 | 28% (inactive) |
| C[N+](C)(CCCCCC[N+](C)(C)CCCN1C(=O)c2cccc3cccc(c23)C1=O)CCCN1C(=O)c2cccc3cccc(c23)C1=O | 28.2% (inactive) |
| CCn1c(=N)n(CC(=O)c2ccc(OC)cc2)c2ccccc21 | 31.4% (inactive) |
| CCOC(=O)CNC(=O)Cn1c(C)cc2ccccc2c1=O | 12.6% (inactive) |
| Cc1ccc(-n2c(=O)c3sccc3n(CC(=O)NC3CCCCC3)c2=O)cc1 | 15.9% (inactive) |
| COc1ccc(/C=N/NC(=O)c2cc3c(OC)ccc(OC)c3[nH]2)cc1O | -4.36% (inactive) |
| O=C(CSc1nnc(-c2cccnc2)n1Cc1ccco1)c1ccc2ccccc2c1 | -19.2% (inactive) |
| Cc1cc(NCCCn2ccnc2)n2ncc(-c3ccccc3)c2n1 | 8.67% (inactive) |
| Cc1ccccc1Cn1c(=O)n(CCCC(=O)NCc2ccco2)c(=O)c2ccccc21 | -18.6% (inactive) |
| Cc1cc(C)nc(SCC(=O)NCc2ccco2)n1 | 9.9% (inactive) |
| COc1ccccc1NC(=O)Cn1c(=O)n(CCc2c[nH]c3ccccc23)c(=O)c2cccnc21 | 26.1% (inactive) |
| COc1ccc(CNCCc2c[nH]c3ccccc23)c(OC)c1C | 9.27% (inactive) |
| CCOC(=O)Cn1c(=O)oc2cc(S(=O)(=O)NCC3CCCO3)ccc21 (configuration not stated) | -17.4% (inactive) |
| Cc1ccc(N2CC(C(=O)OCc3ccccc3F)CC2=O)cc1 (configuration not stated) | 1.86% (inactive) |
| C=C(C)Cn1c(SCC#N)nc2ccccc2c1=O | -22.7% (inactive) |
| Cc1cc(C(F)F)n2nc(C(=O)Nc3cc(C)on3)nc2n1 | 15.3% (inactive) |
| CCc1nc(C)ccc1OCC(=O)N(CC)CC | -8.77% (inactive) |
| CNS(=O)(=O)c1cccc(C(=O)OCc2cc(=O)oc3c(C)c(O)ccc23)c1 | 1.59% (inactive) |

| SMILES | inhibition |
| --- | --- |
| [O-][n+]1onc2c1CCc1[nH]c(-c3ccccc3)nc1-2 | -7.84% (inactive) |
| CN(C)C(/C=C/Nc1ccc(F)cc1F)=C(C#N)C#N | 5.93% (inactive) |
| CC(=O)Nc1cccc(NS(=O)(=O)Cc2ccc(Cl)cc2)c1 | 1.33% (inactive) |
| CC(=O)Nc1cccc(NC(=O)Nc2ccc(C)c(Cl)c2)c1 | 9.85% (inactive) |
| O=C(Cn1c(=O)oc2ccccc21)N1CCN(c2ccc(N3CCOCC3)nn2)CC1 | -8.66% (inactive) |
| CCn1c(SCC(=O)Nc2oc(-c3ccccc3)c(-c3ccccc3)c2C#N)nnc1-c1ccco1 | -4.5% (inactive) |
| O=C(O)Cn1c(=O)c2c3c(sc2n(Cc2ccccc2F)c1=O)CCCC3 | 4.22% (inactive) |
| O=C1CCCC(=O)N1c1ccc(N2CCOCC2)c([N+](=O)[O-])c1 | -18.8% (inactive) |
| Cc1cc(N2CCCCC2)c(F)cc1[N+](=O)[O-] | 1.62% (inactive) |
| Cc1cnc(NC(=O)CN2C(=O)C3CC=CCC3C2=O)s1 (configuration not stated) | 9.52% (inactive) |
| O=C(Nc1ccccc1)c1ccc2nsnc2c1 | -11.4% (inactive) |
| Cc1ccccc1N1C(N)=NC(N)=NC1(C)C | -17.2% (inactive) |
| COC(=O)C(NC(C)=O)(Nc1nc2c(s1)CCCC2)C(F)(F)F (configuration not stated) | -34.8% (inactive) |
| Cc1[nH]c2ccccc2c1/C=C/c1nc2ccccc2c(=O)[nH]1 | -58.7% (inactive) |
| CCOC(=O)CSc1nc(-c2ccccc2)nc2ccccc12 | 4.75% (inactive) |
| COc1ccc(Cn2c(=N)c(C(=O)NCC3CCCO3)cc3c(=O)n4ccccc4nc32)cc1 (configuration not stated) | 14.7% (inactive) |
| c1ccc2oc(-c3csc(NCC4CCCO4)n3)cc2c1 (configuration not stated) | 14.7% (inactive) |
| COc1ccccc1Nc1nc(NCC2CCCO2)c2ccccc2n1 (configuration not stated) | -17.3% (inactive) |
| COc1ccc(Nc2nnc(SCC3CCCO3)s2)cc1 (configuration not stated) | -2.81% (inactive) |
| COc1ccc(CCn2c(=N)c(C(=O)NCC3CCCO3)cc3c(=O)n4ccccc4nc32)cc1 (configuration not stated) | -24.6% (inactive) |
| O=S(=O)(c1ccccc1)c1nc(-c2cccs2)oc1NCC1CCCO1 (configuration not stated) | 1.69% (inactive) |
| CC(=O)c1cccc(CN2CCN(C3CCCC3)C(CCO)C2)c1 (configuration not stated) | -25.6% (inactive) |
| CCCC1(c2ccccc2)NC(=O)N(CC(=O)Nc2ccccc2C(F)(F)F)C1=O (configuration not stated) | -9.26% (inactive) |
| Cc1cccn2c(=O)c3cc(C(=O)NCC4CCCO4)c(=N)n(C4CCCC4)c3nc12 (configuration not stated) | 6.06% (inactive) |

| SMILES | inhibition |
| --- | --- |
| O=C(NCC1CCCO1)c1cc2ccccc2oc1=O (configuration not stated) | -11.7% (inactive) |
| Cc1oc2nc(SCCCC(=O)NCCCO)nc(N)c2c1C | 12% (inactive) |
| Cc1c(C(=O)O)c(-c2ccccc2)nn1-c1ccccc1 | 27.3% (inactive) |
| CCN(CC)C(=O)CNC(=O)Cc1ccc(Cl)cc1 | 2.3% (inactive) |
| O=C1c2ccccc2C(=O)N1CCCP(=O)(O)CCc1ccccc1 | -32.8% (inactive) |
| COc1ccc(/C=N/NC(=O)c2ccc3c(c2)OCO3)cc1 | 32.6% (inactive) |
| COc1ccc(N2CCN(C(CNC(=O)c3ccc4c(c3)OCO4)c3ccco3)CC2)cc1 (configuration not stated) | 6.52% (inactive) |
| O=C(N/N=C\c1ccc(F)cc1)c1ccc(F)cc1 | 6.55% (inactive) |
| CCCCN1/C(=C/c2cccc[n+]2C)Sc2cc(NC(C)=O)ccc21 | 12.8% (inactive) |
| CC(Sc1nc2ccccc2o1)C(=O)O (configuration not stated) | 20% (inactive) |
| O=C(CSc1nc2ccccc2o1)c1cc2ccccc2oc1=O | -0.48% (inactive) |
| Cc1c(CC(=O)N2CCC(C(N)=O)CC2)c(=O)oc2cc3c(cc12)CCC1(CCCCC1)O3 | 6.85% (inactive) |
| O=C(/C=C/c1c(F)cccc1Cl)N1CCOCC1 | 20.2% (inactive) |
| COc1ccc2nc(Nc3ccccc3)sc2c1 | 39.4% (inactive) |
| Cc1cc(N/N=C/c2ccc(F)cc2)nc(NCc2ccccc2)n1 | 15.9% (inactive) |
| CC1CCN(C(=O)COc2ccc(Nc3ccccc3)cc2)CC1 | -23.7% (inactive) |
| CCCCNC(=S)Nc1ccc([N+](=O)[O-])cc1 | 0.84% (inactive) |
| O=C(Nc1ccc(N2CCOCC2)cc1)C1CCN(S(=O)(=O)c2ccccc2F)CC1 | -25% (inactive) |
| CCn1cc(C(=O)NCc2ccc3c(c2)OCO3)c(=O)c2cc(F)c(N3CCN(C(=O)c4ccco4)CC3)cc21 | 39.6% (inactive) |
| CCn1cc(C(=O)N[C@@H](C)C(=O)OC)c(=O)c2cc3c(cc21)OCO3 | 17.9% (inactive) |
| CCN(CC)S(=O)(=O)c1ccc2c(c1)c(C(=O)O)cn2C | 9.26% (inactive) |
